Test results reported in PubChem BioAssay AID624296 (National Center for Advancing Translational Sciences (NCATS), 2012).
In all, about 350,000 compounds went through this assay and about 9,900 (2.8%) were called active. Not shown: some 15% with an inconclusive outcome. Calls come from the whole dose curve; as a rule, active = well fitted activation curve with a large enough effect; inconclusive = small, poorly fitted or top-dose-only effect; inactive = no such curve, though single readings can be large or run the other way. The entries come from a sample that favours actives as a whole.

Assay: A quantitative high throughput screen for small molecules that induce DNA re-replication in MCF 10a normal breast cells. For activity, positive = re-replication: % of control where 0% means no effect. Note: nearly all actives have a fitted effect of over 50% in size.
Conditions: MCF 10A DNA re-replication, Hoechst nuclear intensity, 48 h; series mostly up to 46.1 µM; activity, positive = re-replication: at the top concentration
Potency is the fitted concentration of half-maximal effect.

SMILES | Potency | activity, positive = re-replication
COC(=O)c1sc(N2CCN(Cc3ccccc3)CC2)nc1N | – | -1.54% (inactive)
Cc1ccc(COc2ccc(/C=N/NC(=O)CN3CCCCC3)cc2)cc1 | – | 0.536% (inactive)
O=C(Nc1nnc(SCc2ccc(Cl)cc2Cl)s1)C1COc2ccccc2O1 (stereo not drawn) | 18.4 µM (active) | –
NC(=O)C1(Nc2ccc([N+](=O)[O-])cc2)CCCC1 | – | -29.5% (inactive)
O=C(CN1CCCSc2ccccc21)N1CCN(S(=O)(=O)c2ccccc2)CC1 | – | 13.1% (inactive)
CN(C(=O)c1cccc(NC(=O)Cc2ccc(NC(=O)C3CCCN(C(=O)C4CC4)C3)cc2)c1)C1CC1 (stereo not drawn) | – | -45.3% (inactive)
COc1cc2c(cc1OC)CN(C(C)C(=O)Nc1cccc(S(=O)(=O)N3CCOCC3)c1)CC2 (stereo not drawn) | – | 1.81% (inactive)
CN(Cc1cccs1)C(=O)CN1C(=O)c2ccccc2S1(=O)=O | – | 2.91% (inactive)
Cc1cccc(-n2ncc(C#N)c2-n2cccc2)c1 | – | -12.2% (inactive)
CCOc1cc2ccccc2cc1C(=O)Nc1ccccn1 | – | 5.04% (inactive)
O=C1CC[C@@H]2CC3(C[C@@H]4CCN1[C@H]24)Nc1cc([N+](=O)[O-])ccc1NC3=NC1CCCCC1 (stereo partly drawn) | – | -22.4% (inactive)
CC(C)(C)OC(=O)N/N=C/c1cn(-c2ccccc2)nc1-c1cccnc1 | – | 7.39% (inactive)
Cc1ccc(NC(=O)C(c2ccccc2)N2CCN(C(=O)c3ccco3)CC2)cc1 (stereo not drawn) | – | -11.4% (inactive)
CN(C(=O)c1ccc(NC(=O)Cc2cccc(NC(=O)C3CCN(C(=O)c4ccccc4)CC3)c2)cc1)C1CC1 | – | -0.344% (inactive)
Cc1cccn2c(=O)c(/C=C(\C#N)C(N)=O)c(N3CCCCCC3)nc12 | – | -9.87% (inactive)
CC(C)C[C@H]1CN([C@@H](CC(C)C)CN2CCC[C@@H]2CN2C(=O)C(=O)NC[C@@H]2Cc2ccccc2)C(=O)C(=O)N1CCc1ccccc1 | – | 17.4% (inactive)
NNc1nc2c(Cl)cccc2s1 | 16.4 µM (active) | –
CCCc1nc2oc3c(OCC)ncnc3c2c2c1COC(C)(C)C2 | – | 27.7% (inactive)
CN(C(=O)CSc1nnc(-c2ccc3c(c2)OCO3)o1)C1CCS(=O)(=O)C1 (stereo not drawn) | – | -9.07% (inactive)
CCOC(=O)c1c(NC(=O)c2ccc(S(=O)(=O)N(C)CC3CCCO3)cc2)sc2c1CC(C)(C)NC2(C)C (stereo not drawn) | – | -0.748% (inactive)
CCSc1nnc(NC(=O)c2ccc(C)cc2)s1 | – | -13% (inactive)
CCOc1ccc(-n2c(SCC(=O)OC)nc3sc4c(c3c2=O)CCN(C)C4)cc1 | – | -8.57% (inactive)
Cc1cc(C)n(CC(O)CN(c2ccccc2)S(=O)(=O)c2ccc3ccccc3c2)n1 (stereo not drawn) | – | 3.27% (inactive)
O=C(CN1C(=O)c2ccccc2C1=O)NCc1ccc(C(=O)O)cc1 | – | -0.0938% (inactive)
COc1cc(/C=C2/C(=O)NN(c3cccc(Cl)c3)C2=O)cc(Br)c1O | – | -2.08% (inactive)

SMILES | Potency | activity, positive = re-replication
Cc1ccc(OCc2nc(C#N)c(N3CCCC3)o2)cc1 | – | 1.2% (inactive)
CCOC(=O)C1=C(CC)Nc2ccccc2N=C1NC(=O)c1cccc(S(=O)(=O)N2CCCC2)c1 | 23.1 µM (active) | –
O=c1[nH]c(NCCO)nnc1Cc1ccc(Cl)cc1 | – | -14.8% (inactive)
CCCOc1ccc(C(=O)C(CCC(CNCC)C(=O)c2ccc(OCCC)cc2)CNCC)cc1 (stereo not drawn) | 25.9 µM (active) | –
CC(=O)Nc1ccc(C(=O)N(C2=NC(C)CS2)c2ccc(Cl)cc2)cc1 (stereo not drawn) | 5.17 µM (active) | –
O=C(CSc1nc2ccccc2[nH]1)Nc1nc(-c2ccccc2)c(-c2ccccc2)o1 | – | 0.359% (inactive)
COc1ccc2[nH]c3c(c2c1)CCN1C(=O)C(CC(=O)NCc2cccc(C(F)(F)F)c2)C[C@H](C(=O)N2CCOCC2)[C@@]31C (stereo partly drawn) | – | -13.4% (inactive)
FC(F)(F)c1cc(-c2ccco2)nc(NCc2ccc(Cl)cc2)n1 | 16.4 µM (active) | –
CCOC(=O)c1cc(C#N)c(N2CCCCC2)nc1-c1ccccc1 | 13 µM (active) | –
O=C(Nc1ccc2c(c1)OCO2)C1CC1(Cl)Cl (stereo not drawn) | – | 3.6% (inactive)
COC(=O)c1ccccc1NC(=O)CSc1nc2c(c(=O)[nH]1)CCC2 | – | -2.45% (inactive)
O=C(OCC(=O)N1CCCCCC1)c1cnc(Cl)c(Cl)c1 | – | 7.44% (inactive)
Cc1ccc(CNC(=O)CCNC(=O)Cn2ccc3ccccc3c2=O)cc1 | – | -0.229% (inactive)
Cc1ccc(OCCC(=O)Nc2ccc(S(=O)(=O)Nc3nccs3)cc2)cc1 | – | 8.62% (inactive)
Cc1ccsc1C(=O)N/N=C/c1ccc([N+](=O)[O-])cc1 | – | -0.593% (inactive)
CN(C(=O)Cn1nnc(-c2ccc(F)cc2)n1)C1CCS(=O)(=O)C1 (stereo not drawn) | – | 10.4% (inactive)
O=C(/C=C/c1ccccc1[N+](=O)[O-])NCC1CCCO1 (stereo not drawn) | – | -7.26% (inactive)
CC(=O)N(O)CCCCCNC(=O)CCC(=O)N(O)CCCCCNC(=O)CCC(=O)N(O)CCCCCNC(=O)CCC(=O)O | – | -0.0207% (inactive)
N#Cc1nc(COc2ccc(-c3ccccc3)cc2)oc1NCc1cccnc1 | 7.94 µM (active) | –
CC(C)(C)C(=O)Nc1cccc(-c2ccc[nH]2)n1 | – | -0.678% (inactive)
COc1cccc2cc(S(=O)(=O)c3ccc(C)cc3)/c(=N/NS(=O)(=O)c3ccc(C)cc3)oc12 | – | 18.1% (inactive)
CC(=O)Nc1ccc(-c2csc(NC(=O)Nc3ccccc3)n2)cc1 | 20.6 µM (active) | –
Cc1ccccc1Nc1nnc(C)c(=O)[nH]1 | – | -1.32% (inactive)
FC(F)(F)c1nnc2c3ccccc3c(Cl)nn12 | 20.6 µM (active) | –
COC(=O)c1cn(C(=O)c2ccc(Cl)cc2)c2ccccc12 | – | -2.16% (inactive)

SMILES | Potency | activity, positive = re-replication
FC(F)(F)c1ccc(-c2cccc3c2C2CC3CCN2Cc2ccccc2)cc1 (stereo not drawn) | – | 2.26% (inactive)
Cc1ccc(S(=O)(=O)Oc2ccc(/C=N/NC(=O)c3ccncc3)cc2)cc1 | – | 11% (inactive)
CC(C)[C@@H](C(=O)OCC(=O)c1ccc2c(c1)NC(=O)CO2)N1C(=O)c2ccccc2C1=O | – | 14.5% (inactive)
CC(=O)N1CCc2ccc(N)cc21 | – | -2.27% (inactive)
Cn1nccc1C(=O)NC1CCCc2c1cnn2-c1ccccc1F (stereo not drawn) | – | 10.6% (inactive)
O=S1(=O)CSCS(=O)(=O)C1 | – | -2.53% (inactive)
O=C(Nc1nnc(SCc2c(Cl)cccc2Cl)s1)c1cccc([N+](=O)[O-])c1 | – | 21% (inactive)
COc1cc(NS(=O)(=O)c2ccc3ccccc3c2)c2ncccc2c1 | 5.17 µM (active) | –
CC(C)(CNC(=O)c1ccc(Cl)c(S(=O)(=O)N2CCc3ccccc3C2)c1)N1CCOCC1 | 5.8 µM (active) | –
O=C(O[C@H]1[C@H](Cc2ccccc2)NS(=O)(=O)[C@H]2C[C@@H]3C=C[C@]12O3)c1ccc([N+](=O)[O-])cc1 | – | 0.151% (inactive)
c1ccc2c(c1)OC1OC2Oc2ccccc21 | – | -3.33% (inactive)
CCSc1nc2sc3c(c2c(=O)n1-c1ccc(C)cc1)CCN(C)C3 | 18.4 µM (active) | –
COc1ccc(CC(=O)NC(C)c2ccc(Cl)c(Cl)c2)cc1S(=O)(=O)N1CCOCC1 (stereo not drawn) | – | -1.21% (inactive)
CC1(C(=O)OCC(=O)Nc2ncc(Cl)cc2Cl)CC1(Cl)Cl (stereo not drawn) | – | 1.07% (inactive)
COc1ccc(S(=O)(=O)N2CCN(c3cnccn3)CC2)cc1 | – | 2% (inactive)
Cc1ccc(S(=O)(=O)CCC(=O)OCC(=O)N(C)Cc2ccccc2)cc1 | – | 3.44% (inactive)
CCOCCn1[nH]c2ccccc2c1=O | – | 13.8% (inactive)
Cc1ccc2nc3c(cc(C(=O)NCCc4ccccc4)c(=N)n3CC3CCCO3)c(=O)n2c1 (stereo not drawn) | 6.51 µM (active) | –
O=C(COC(=O)c1ccc2c(c1)OCCO2)NCc1ccccc1 | – | -0.36% (inactive)
CC1Sc2ccc(C(=O)NCc3ccccc3Cl)cc2NC1=O (stereo not drawn) | – | -4.42% (inactive)
O=c1cc(-c2ccccc2)[nH]c2cc(F)ccc12 | 1.3 µM (active) | –
O=C(/C=C/c1ccco1)NC(=S)Nc1ccccc1Br | 20.6 µM (active) | –
O=C(Cc1csc(Nc2nc(=S)[nH]c3ccccc23)n1)NCCCN1CCN(c2cccc(Cl)c2)CC1 | 14.6 µM (active) | –
COCCNC(=O)COc1ccc(N(C)S(=O)(=O)c2ccc3ccccc3c2)cc1 | – | 23.3% (inactive)
COc1ccc(C(=O)Nc2ccc(C3(C#N)CCCC3)cc2)cc1OC | 20.6 µM (active) | –

SMILES | Potency | activity, positive = re-replication
CCOc1ccc(C(=O)NCC(=O)N2CCN(c3ccc(C(F)(F)F)cn3)CC2)cc1 | – | -2.51% (inactive)
Cc1nn(Cc2ccc(Cl)cc2)c(Cl)c1/C=N/NC(=O)CNc1ccccc1F | 16.4 µM (active) | –
CN(C)c1ccc(-n2cccc2/C=C2/SC(=Nc3ccc(F)cc3)NC2=O)cc1 | – | -10.2% (inactive)
Cc1cccc(N2O[C@H]3C=CC2CCCC3)n1 | – | -0.361% (inactive)
CC(OC(=O)c1c(F)cccc1F)C(=O)NCCC1=CCCCC1 (stereo not drawn) | – | 8.71% (inactive)
O=C(NCCc1ccc(F)cc1)c1ccc(S(=O)(=O)N2CCCCC2)cc1 | – | 11.5% (inactive)
CCOC(=O)C1=C(CN2CCc3ccccc32)NC(=O)NC1c1ccc(Cl)cc1 (stereo not drawn) | 14.6 µM (active) | –
CCOc1ccc(S(=O)(=O)N2CCC(C(=O)NCC(=O)Nc3cccc(Cl)c3C)CC2)cc1 | – | 27.2% (inactive)
CC(C)(C)NS(=O)(=O)NC(=O)C1=C(N2CCCC2)COC1=O | – | 11.9% (inactive)
COc1ccc(C2=NN(C(=O)CCC(=O)O)C(c3cccs3)C2)cc1OC (stereo not drawn) | – | -6.26% (inactive)
CN(CC(=O)NCCc1ccc(S(N)(=O)=O)cc1)CC(=O)Nc1ccc(Cl)cc1 | – | 13.7% (inactive)
C=CCn1c(=S)[nH]c2nc3c(cc2c1=O)COC(C)(C)C3 | – | 1.01% (inactive)
Cc1ccccc1N1CCN(S(=O)(=O)c2ccc3ccccc3c2)CC1 | – | 17.8% (inactive)
Fc1ccccc1COc1cccc2cccnc12 | – | 16.7% (inactive)
CC(CC(=O)Nc1cc(C(F)(F)F)ccc1Cl)c1ccccc1 (stereo not drawn) | – | 28.4% (inactive)
Cc1c(C(C)CCCO)oc(=O)c2c1Oc1c(C)c(C(C)C[C@@H](C)O)oc(=O)c1C2 (stereo partly drawn) | – | -16.4% (inactive)
CCCN(CCC)S(=O)(=O)c1cc2c(cc1Br)CCN2C(=O)CC | 18.4 µM (active) | –
COc1ccc(-c2oc(/N=C/N3CCCC3)c(C#N)c2-c2ccc(OC)cc2)cc1 | – | 4.62% (inactive)
CCc1cccc(NC(=O)COC(=O)c2cc(=O)c3ccccc3o2)c1 | – | -1.43% (inactive)
CC1Cc2ccccc2N1S(=O)(=O)c1cccc(C(=O)OCC(=O)N2CCOCC2)c1 (stereo not drawn) | – | -9.4% (inactive)
Cc1ccc(C(=O)NNC(=O)c2ccc3c(c2)OCCO3)cc1 | – | 9.08% (inactive)
COc1ccccc1C(=O)NCC(=O)OCC(=O)Nc1nnc(-c2ccccc2)o1 | – | -0.4% (inactive)
CCC(=O)Nc1ccc(Nc2nc(Cl)nc(Nc3ccc(NC(=O)CC)cc3)n2)cc1 | – | 0.0779% (inactive)
